Compound activity from PubChem BioAssay.
aSyn 5UTR act – Activators working through SNCA 5'UTR binding (MLPCN); hit rate 7.1% among 300,000; activity score, % (tested at 7.5 µM), hits read low; alpha-synuclein 5'UTR reporter, activators screen; in the data active = activity score below about -60%
The depositor's hits bear a star. Only a sample is shown.

SMILES	aSyn 5UTR act
O=C(/C=C/c1cccc(Br)c1)c1ccc2c(c1)OCO2	-72*
COC(=O)c1ccc(NC(=O)c2cccc(Cl)c2)o1	-86*
COc1ccc(/C=C/C(=O)c2ccc(NC3=NCCCS3)cc2)cc1OC	-99*
CC(=O)c1sc(NC(=O)COc2ccccc2)nc1C	-109*
CCCNc1nc(Cl)nc(Nc2ccc(Cl)cc2)n1	-63*
Cc1ccc(S(=O)(=O)Nc2cc(-c3nn(C)c(=O)c4ccccc34)ccc2N2CCOCC2)cc1	78
CC1CCN(c2nc3ccc(C(=O)N4CCN(Cc5ccccc5)CC4)cc3s2)CC1	-137*
CCC(=O)Nc1nc(-c2ccccc2)ns1	-211*
O=C(Nc1nc(-c2nc3ccccc3s2)cs1)C1COc2ccccc2O1 (stereo not given)	-136*
Cc1nn(C(C)(C)C)c(C)c1/C=N/OC(=O)Nc1ccc(Cl)cc1	94
Cc1cc2nc3ccc(=[N+](C)C)cc-3sc2cc1N	91
COC(=O)c1ccc(COC(=O)CCC(=O)c2cccs2)cc1	-84*
CCc1ccc(NC(=O)c2noc3c2CCc2ccccc2-3)cc1	-95*
COc1cccc(-c2nnn(CC(C)=O)n2)c1	-122*
Cc1ccc(N2C(=O)CC(SCC(=O)Nc3ccc(S(N)(=O)=O)cc3)C2=O)cc1 (stereo not given)	-76*
CCOC(=O)c1ccc2[nH]c3c(c2c1)CCCCC3=O	-102*
CCOc1ccc(NC(=O)c2ccccn2)cc1	104
O=C(O)c1cccc(S(=O)(=O)Nc2ccccc2C(=O)NCCc2ccccc2)c1	-64*
Cn1c(N)c(C(=O)/C=C/c2ccccc2)c(=O)[nH]c1=O	-140*
CC(C)(C)c1nnc(NC(=O)c2ccc(Cl)nc2)s1	-126*
Nc1ncc(Br)cc1N=Cc1ccccc1	-197*
N/C(=N\c1nc2ccccc2o1)NC(=O)c1ccc(F)cc1	-132*
Nc1nc(-c2ccc(Br)s2)c(Br)s1	-77*
CCCc1nn(C)c(C(=O)Nc2cccc(CC)c2)c1Cl	-84*
COc1cc(-c2noc(-c3cccs3)n2)cc(OC)c1OC	-95*
SMILES	aSyn 5UTR act
Cc1ccc2cc(C#N)c(NCc3ccco3)nc2c1	-67*
CCCCOc1ccc(-c2nc(=S)[nH][nH]2)cc1	-65*
Cc1cc(C)nc(NC(=O)c2cc(-c3ccc(C)s3)nc3ccccc23)c1	-62*
O=C(NCC1CCCCC1)c1cc2ccccc2cc1O	-109*
N/N=C(/Cc1nc2ccccc2[nH]1)c1ccc([N+](=O)[O-])cc1	-75*
CC(C)Cc1cc(-c2ccco2)c(C#N)c(N)n1	70
Fc1ccc2nc(Nc3nc4c(F)cccc4s3)sc2c1	-235*
COc1ccc(C(O)(CC(C)C)C(CN2CCOCC2)c2ccccc2)cc1 (stereo not given)	66
Cc1[nH]c(C)c(C(=O)/C=C/c2ccc([N+](=O)[O-])cc2)c1C	-232*
O=C(N=Nc1c(O)n(C2OC(=O)c3ccccc32)c2ccccc12)c1ccco1 (stereo not given)	-110*
N/C(=N\OC(=O)c1ccco1)c1ccc(Cl)cc1	-210*
CCOC(=O)c1ccc(NC(=O)/C=C/c2cccs2)cc1	-251*
N=c1oc2cc(O)ccc2cc1C(=O)Nc1ccc(F)cc1	-148*
Cc1cc(C)cc(NS(=O)(=O)c2ccc3c(c2)c(=O)n(C)c(=O)n3C)c1	58
CCN(CC)CCSc1nnc2c3ccccc3n(CCc3ccccc3)c2n1	-106*
O=C(/C=C/c1ccc(Cl)c(Cl)c1)N1CCc2ccccc21	-241*
O=C(COc1ccccc1Cl)NC(=S)N1CCc2ccccc21	-87*
CC(C)(C)c1ccc(OCC(O)CN2CCOCC2)cc1 (stereo not given)	-120*
C/C(=N\NC(=O)c1ccoc1C)c1cccnc1	-117*
Cc1ccc(C(=O)CSc2nnc(C)s2)cc1	-85*
Cn1ccsc1=NC(=O)c1ccc(OC(F)(F)F)cc1	-77*
O=[N+]([O-])c1ccc(N/N=C/c2cccc(O)c2)cc1	-171*
c1csc(C2=NNC(=NC3CCCCC3)SC2)c1	-165*
c1ccc2c(c1)Cn1nc(Cc3nc4c(s3)CCCC4)nc1-2	-79*
Fc1ccc2c(c1)/C(=N/Nc1ccccn1)CCS2	-72*
SMILES	aSyn 5UTR act
Cn1c(=N)n(CC(=O)c2ccc(F)cc2)c2ccccc21	76
O=C(N/N=C/c1ccsc1)c1ccccn1	-92*
COc1ccccc1C(=O)Nc1nnc(CCc2ccccc2)s1	-213*
O=C(NCCc1ccccc1)c1ccc(Cl)c([N+](=O)[O-])c1	-99*
N#Cc1cnc2nc(SCc3ccccc3)nn2c1	-149*
Cc1ccc(COn2c(-c3ccc(Cl)cc3)nc3ccc([N+](=O)[O-])cc32)cc1	-198*
Cc1ccc(S(=O)(=O)CCC(=O)N(CCCN2CCOCC2)c2nc3ccccc3s2)cc1	-119*
N/C(=N\OC(=O)c1ccco1)c1cccnc1	-78*
COC(=O)CCN1CCc2cc(N=Nc3ccc([N+](=O)[O-])cc3)ccc21	-96*
CCC(C)NC(=O)c1cc(-c2ccccc2O)on1 (stereo not given)	-83*
O=C(CC1CCCCC1)NCc1ccc(Cl)cc1	-69*
O=C(NNc1nc(-c2ccccc2)cs1)c1ccc(F)cc1	76
COc1cccc(CN(C)C(=O)CCc2nnc(-c3ccsc3)o2)c1	-80*
O=C(OCc1ccccc1)N1CCc2ccccc21	-119*
CCOc1ccc(C(=S)NC2CCCCC2)cc1	-100*
COc1ccc(OC)c(/C=N\Nc2nccs2)c1	-65*
COc1ccc(C(=O)Nc2ccc3[nH]ccc3c2)cc1	66
COC(=O)c1c(-c2cccnc2)csc1NC(=O)c1cc(C)on1	-231*
Cc1ccccc1NC(=O)c1ccc2c(c1)OCCO2	-157*
S=C(NCCc1ccccc1)Nc1cnc2ccccc2c1	-115*
CN1CCC(=NNC(=O)C(=O)Nc2ccc(F)cc2)CC1	-92*
COc1cccc2cc(CC(=O)c3ccc(C)cc3C)c(=O)oc12	-185*
CC(=O)c1ccc(S(=O)(=O)N(Cc2cc3cc4c(cc3[nH]c2=O)OCCO4)CC2CCCO2)cc1 (stereo not given)	-180*
O=c1c(Cl)c(Cl)cnn1Cc1nnc(-c2ccc(Cl)cc2)o1	-179*
CCOc1cc2c3c(c1)C(C)=CC(C)(C)N3C(=O)C2=O	-74*
SMILES	aSyn 5UTR act
COc1cc(OC)cc(C(=O)Nc2ccc3nc4n(c(=O)c3c2)CCCCC4)c1	-115*
COc1ccccc1C(=O)Nc1nsc(-c2ccccc2)n1	-152*
COC(=O)C1C(=O)C(C(=O)/C=C/c2ccccc2)C(=O)CC1(C)C (stereo not given)	-134*
CC(/C=N/NC(=O)CSc1ccccn1)=C\c1ccc(C(C)C)cc1	-254*
O=C(COc1cc(Cl)c(Cl)cc1Cl)Nc1cccc(O)c1	-90*
O=C(Nc1cccc(-c2cnc3ccccc3n2)c1)c1ccco1	-80*
O=C(O)c1ccc2cc(-c3ccccc3)[nH]c2c1	66
COc1c(C)cccc1C(=O)Nc1ccc(N2CCN(S(C)(=O)=O)CC2)cc1	-146*
Cc1ccc(N2C(=O)Nc3cc(Cl)c(Cl)cc3N2O)cc1Cl	-99*
CC(=O)N1N=C(c2ccc(C)cc2)OC1c1cccnc1 (stereo not given)	-75*
COC(=O)c1sccc1-c1ccc(C(=O)Nc2cccc(Cl)c2)o1	-125*
Cc1ccccc1-c1noc(C2CCCCC2)n1	-71*
COc1ccccc1C(=O)NC(=S)N1CCCc2ccccc21	-167*
COc1ccc(-c2cc(C(=O)Nc3cc(C)on3)no2)cc1	-71*
